This is one part of a sample in which hits are shown more often than they occur.
Dicer processing: inhibitors of Dicer pre-microRNA processing, primary screen, biochemical, cat-ELCCA, chemiluminescence; z-score at 25 µM; 6% of 47,000 active; cat-ELCCA pre-miR-21 Dicer processing; stronger effect = higher value; in the data active = z-score above about 3, passing the limit was not always enough;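 also: plate controls were vehicle for no effect and no enzyme for full effect; higher signal means more uncleaved substrate so more Dicer inhibition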
* hit, by the source's call.

SMILES	Dicer processing
C=CCSc1nnc(-c2ccc(C(C)(C)C)cc2)n1Cc1ccco1	-6
Cc1ccc(S(=O)(=O)Oc2c(Cl)cc(Cl)cc2C=Nc2cccc(C(F)(F)F)c2)cc1	1.2
CC1CC(NC(=S)NC(=O)c2ccc(Cl)c(Cl)c2)CC(C)(C)C1 (stereo not given)	1
CCOC(=O)c1c(C)n(-c2ccccc2)c2c1cc(O)c1ccccc12	-1.9
O=C(NC(=S)NN1CCCCC1)c1csc([N+](=O)[O-])c1	2.2
COC(=O)c1ccc(S(=O)(=O)NN2CCOCC2)n1C	-1
CCOC(=O)c1c(N)nc(SC)n1Cc1ccco1	0.37
Cc1cccc(OCCSc2nc3ccccc3n2CCO)c1	5.6*
CC1(C)CC(=O)C=C(Nc2ccc(F)cc2)C1	1.4
CN(C)C(=O)COc1cccc2ccccc12	0.06
N#C/C(=C/Nc1cc(C(F)(F)F)cc(C(F)(F)F)n1)C(=O)c1cccc(C(F)(F)F)c1	0.04
Fc1ccc(CNC(=S)Nc2ccc(F)cc2F)cc1	-0.8
Nc1cccc2[nH]c(-c3ccccc3)nc12	3.9*
Cc1nn(-c2ccccc2)c(C)c1-c1ccccc1O	0.59
CCCOc1ccccc1/C=N/NC(=S)Nc1cc(Cl)ccc1Cl	-0.55
CCOC(=O)C1=C(C)NC2=C(C(=O)CCC2)C1c1ccc(Br)cc1 (stereo not given)	-1.1
CSc1nnc2c(n1)OC(c1cc3c(cc1Cl)OCO3)N(C(C)=O)c1ccccc1-2 (stereo not given)	-0.55
CCCOC(=O)C1=C(C)NC2=C(C(=O)CC(C)(C)C2)C1c1ccc(OC)cc1OC (stereo not given)	0.63
CNC(=S)N1CCc2sccc2C1c1ccc(Cl)cc1 (stereo not given)	0.48
CCOC(=O)C1=C(C)NC2=C(C(=O)CC(C)(C)C2)C1c1cc(Br)c(C)s1 (stereo not given)	-1.6
Clc1ccc2c(c1)CN(Cc1ccccc1)CO2	3.3*
CC(C)(C)c1ccc(-c2nc(NC(=O)CSc3nnc4ccccn34)ns2)cc1	3*
CCOc1ccc2[nH]c(C3C(=O)c4ccccc4C3=O)cc(=O)c2c1	-0.57
O=c1[nH]c2ccc(NCc3ccc4c(c3)OCO4)cc2[nH]1	-0.48
O=[N+]([O-])c1ccc2nc(-c3ccccc3)c(-c3ccccc3)nc2c1	-2.8
SMILES	Dicer processing
Cc1cc(C)c2c(c1)NC(=O)C2(O)CC(=O)c1cccs1 (stereo not given)	3.4*
C=CCN1C(=O)/C(=C\c2ccccc2Cl)N=C1c1ccccc1	-0.82
Cc1ccc(OCC(=O)O)cc1Cl	-1.2
CC(=O)c1ccc(C#Cc2ccccc2)s1	-0.59
Cc1ccc(S(=O)(=O)C(CC(=O)c2ccc(F)cc2)c2ccco2)cc1 (stereo not given)	3.2*
O=C(Nc1nc2ccccc2n1CCN1CCOCC1)c1cccc([N+](=O)[O-])c1	0.22
N#CC1=C2N=C(N)c3ccccc3N2C2=C(C(=O)CC(c3ccccc3)C2)C1c1cccs1 (stereo not given)	3
COc1ccc(C2CC(c3cc(Cl)ccc3O)=NN2)cc1OC (stereo not given)	4.4*
COc1ccccc1NC(=S)Nc1ccccn1	8.9
O=C(CSc1ssc(=S)c1-c1ccccc1)c1ccc(Cl)cc1	-0.55
CC(C)(C)NC(=S)Nc1ccccc1[N+](=O)[O-]	-0.58
O=C(NCc1ccccc1)c1nn2c(c1Br)NC(c1ccccc1)CC2C(F)(F)F (stereo not given)	5.2*
CCCn1c(NCc2cc(Cl)ccc2O)nc2ccccc21	1.7
Cc1cc(Br)c(NC(=O)c2cccs2)c(Br)c1	1.7
Cc1sc2ncn(CC(=O)Nc3ccc(F)cc3F)c(=O)c2c1C	2.6
CC(C)(C)c1nc(N)sc1Br	0.22
CC(C)(C)NC(=O)N1CCN(c2cc(C(F)(F)F)ccn2)CC1	0.75
COCCCN1C(=O)C(=O)/C(=C(\O)c2ccc(C)c(F)c2)C12C(=O)N(C)c1ccccc12 (stereo not given)	46
CC(CO)(CO)NC(=S)Nc1cc(Cl)cc(Cl)c1	-0.34
Fc1ccc(NC(=S)Nc2cccc(NC(=S)Nc3ccc(F)cc3)n2)cc1	2.2
COc1ccccc1-c1nc2ccc(Cl)cc2c(=O)o1	-1.8
C=CCOc1ccc(C2C(C(=O)OC)=C(C)NC3=C2C(=O)c2ccccc23)cc1Cl (stereo not given)	-1.7
CCOC(=O)c1c(C)n(C)c2ccc(OCC(O)CN3CCCCC3)cc12 (stereo not given)	-0.3
CCCOc1cccc(C2c3c(oc4ccc(C)cc4c3=O)C(=O)N2c2ccccn2)c1 (stereo not given)	-0.95
O=C(c1ccccc1)N1CCN(C2=NS(=O)(=O)c3ccccc32)CC1	7
SMILES	Dicer processing
c1ccc(C2CC(c3ccco3)n3ncnc3N2)cc1 (stereo not given)	0.17
O=C(O)C1(c2ccccc2)CCCC1	2.4
COc1cc(C2Nc3ccccc3NC3=C2C(=O)CC(c2ccc(OC)c(OC)c2)C3)ccc1O (stereo not given)	-0.72
COc1ccc(Br)c(OC)c1C(=O)NC(=O)Nc1c(F)cccc1F	-0.93
COC(=O)C12CCC3(C(=O)OC)CC(C(=O)OC)(CC(C(=O)OC)(C1)C3=O)C2=O	0.73
COC(=O)c1ccc2cc(C(=O)O)ccc2c1	5.4*
O=[N+]([O-])c1ccc(N2CCSCC2)cc1Oc1nc2c(Cl)cc(Cl)cc2s1	-5.9
CCOC(=O)C(C)Oc1ccc2c(=O)c(Oc3cc(C)cc(C)c3C)coc2c1 (stereo not given)	0.18
CC(=O)Nc1ccc(C2Nc3ccc(C)cc3O2)cc1 (stereo not given)	2.5
CC(=O)Nc1ccc(NCN2C(=O)c3ccccc3C2=O)cc1	-0.7
COc1cc(NC(=O)c2cccs2)c(OC)cc1Cl	0.59
Fc1ccc(N/N=C/Cc2nnnn2-c2ccccc2)c(F)c1	3.9*
Fc1cccc(NC(=S)NNc2ccccc2)c1	5.9*
COCc1cc(C)nc2sc(C(=O)N3CCCC3)c(N)c12	3.9*
O=C(c1cccnc1)N1CCN(c2ccc3ccccc3n2)CC1	4.2*
O=C(O)CSCC(=O)N1CCN(c2nc(-c3ccccc3)ns2)CC1	1.2
CC(C)Cc1ccc(C(C)C(=O)O/N=C(\N)c2ccc(C(F)(F)F)cc2)cc1 (stereo not given)	3.2*
COC(=O)C1=C(C)N=C2SCCC(=O)N2C1c1ccc(C(C)(C)C)cc1 (stereo not given)	0.32
COc1ccc2ccccc2c1C(O)c1nccn1C (stereo not given)	-3.6
CCCCn1c(-c2ccc(N)cc2)nc2ccccc21	0.23
O=C(Nc1ccc(F)cc1)N1CCN(c2ccccc2F)CC1	0.41
CCSCCOC(=O)C1=C(C)NC2=C(C(=O)CC(c3cccs3)C2)C1c1ccc2c(c1)OCO2 (stereo not given)	0.75
CCN(CC)c1ccc(C2Nc3c(C)cccc3-c3cc(C)nn32)c(O)c1 (stereo not given)	0.45
Cc1ccc(/C(=N\N(C)C)C(=O)C(F)(F)F)cc1	-0.17
Cc1cc(C)c2nc(-c3ccc(C(F)(F)F)cc3)oc(=O)c2c1	-1.3
SMILES	Dicer processing
Cc1ccc(C)n1-c1ccc(O)c(C(=O)O)c1	33*
CCOC(=O)c1cnc2cc(Cl)c(F)cc2c1N1CC(C)OC(C)C1 (stereo not given)	11*
COc1ccc(-c2nc(C#N)c(N3CCCCC3)o2)cc1	-0.28
O=C1Nc2ccccc2/C1=C/c1c(Sc2ccc(Cl)cc2)nc2sccn12	5.7*
CC1(C)NC(=O)N(CC(O)COc2ccccc2F)C1=O (stereo not given)	3
c1coc(CNc2nc3ccccc3n2CCN2CCOCC2)c1	5.1*
Cc1onc(-c2ccccc2)c1CSc1n[nH]c(=O)n1Cc1ccco1	-1.5
COc1cccc(C2C3=C(CCCC3=O)Nc3ncnn32)c1 (stereo not given)	-1.2
Cc1cc(C)c(S(=O)(=O)Nc2cccc3cccnc23)c(C)c1	4.5*
CN(C)/C=N/c1nnc(SCc2ccc(C(=O)Oc3ccc(F)cc3F)cc2)s1	-0.95
c1ccc(C2Oc3ccccc3C3CC(c4cccnc4)=NN32)cc1 (stereo not given)	0.1
C/C(=N\Nc1c(Cl)cc(Cl)cc1Cl)c1ccc(C#CC(C)(C)O)s1	3.2*
Cn1c(=O)c2ccccc2[s+]1-c1cccc2cccc(C(=O)O)c12 (stereo not given)	-1.1
O=C1CN(C(=O)c2ccccc2)C(=O)CN1C(=O)c1ccccc1	0.91
Brc1cc2c(cc1CSc1nc3ncccc3[nH]1)OCO2	-0.34
O=S(=O)(Nc1ccccc1)c1ccc(-c2ccc(S(=O)(=O)Nc3ccccc3)cc2)cc1	-0.35
